PubChem BioAssay AID463173 (ICCB-Longwood Screening Facility, Harvard Medical School, 2010)
The campaign covered roughly 52,000 compounds. About 4,300 (8.3%) were called active. The full list was thinned out, with actives kept by preference. A number with no mark means an inactive call. Cut-off read from the data, not from the text of the source: active = survival mostly below about 52% (no sharp cut-off); inactive = mostly above about 56%.

test system: DeltatarO mutant; test: S. aureus survival, RN4220 and DeltatarO strains – OD600, teichoic acid synthesis inhibitors, primary screen (AID 463173); conditions: S. aureus RN4220 wild type/DeltatarO growth, OD600, 18 h, active compounds read low, screened at 18.75 µg/mL (by protocol)

In order of rising survival:
1. COc1ccc(-c2nc3cc(C(C)C)ccc3o2)cc1NC(=O)c1ccccc1[N+](=O)[O-]  50%
2. CCc1cc(C(=O)Nc2cnn(Cc3ccc(F)cc3)c2)no1  50%
3. Cc1ccc(-c2cc(C(F)(F)F)n3nc(-c4ccc(Cl)cc4)cc3n2)cc1  51%
4. CC1CCN(S(=O)(=O)c2ccc3c(ccn3CC(=O)NCc3ccccc3F)c2)CC1  54%
5. COc1cc(NC(=O)C(CCS(C)(=O)=O)N2Cc3ccccc3C2=O)cc(OC)c1OC (stereo not drawn)  55%
6. COc1ccc(-c2cc3nc(-c4ccccc4)cc(C(F)(F)F)n3n2)cc1  58%
7. COc1ccc(-c2nc3cc(NC(=O)COc4ccccc4C)ccc3o2)cc1  60%
8. C/C=C(\C)C(=O)OC1c2c(ccc3ccc(=O)oc23)OC(C)(C)C1OC(C)=O (stereo not drawn)  60%
9. O=C(Nc1ccccc1F)C(Cc1ccccc1)N1Cc2ccccc2C1=O (stereo not drawn)  60%
10. O=C(Nc1nnc(S(=O)(=O)N2CCCCCC2)s1)c1ccc(Cl)cc1  62%
11. CCOc1ccc(C(=O)Nc2ccc(-c3nc4cc(C(C)C)ccc4o3)cc2)cc1Cl  65%
12. COC(=O)c1ccc(NC(=O)C(C)N2Cc3ccccc3C2=O)cc1 (stereo not drawn)  66%
13. O=C(Nc1ccc(F)c(Cl)c1)C1CCCN(S(=O)(=O)c2cccc3nsnc23)C1 (stereo not drawn)  67%
14. Cc1cccc(C(c2sc3nc(-c4ccco4)nn3c2O)N2CCN(c3ccccc3F)CC2)c1 (stereo not drawn)  67%
15. Cc1ccc(S(=O)(=O)c2cnc(SC(C)C(=O)Nc3ccccc3)[nH]c2=O)cc1 (stereo not drawn)  71%
16. COc1ccc(NC(=O)c2c(NC(=O)COc3ccccc3)sc3c2CCCCC3)cc1  72%
17. Cc1cc(C)nc(-n2nc(C)c3c2N(Cc2ccccc2C)C(=O)CC3c2ccc(Cl)cc2)n1 (stereo not drawn)  72%
18. COc1ccc(-c2cc(C(F)(F)F)n3nc(C(=O)Nc4cccc(C(F)(F)F)c4)c(Br)c3n2)cc1  73%
19. Cc1cccc(CNC(=O)Cn2ccc3cc(S(=O)(=O)N4CCCC4)ccc32)c1  73%
20. COc1cccc(C(=O)Nc2ccc3nc(SCCOc4ccccc4)sc3c2)c1  75%
21. Cc1ccc(NC(=O)c2c(NC(=O)c3ccccc3)sc3c2CCC3)cc1  76%
22. Cc1cccc(CNC(=O)Cn2ccc3cc(S(=O)(=O)N4CCC(C)CC4)ccc32)c1  76%
23. COc1ccccc1NC(=O)Cn1c(=O)n(-c2ccccc2Cl)c(=O)c2sc3ccccc3c21  77%
24. Cc1ccc(C(=O)Nc2nnc(S(=O)(=O)N3CCCCCC3)s2)cc1  79%
25. O=C(Nc1nnc(S(=O)(=O)N2CCCCC2)s1)c1ccc(F)cc1  79%
26. CCN(c1ccc(OC)cc1)S(=O)(=O)c1ccc2[nH]c3c(c2c1)CCCCC3  80%
27. COc1ccc(NC(=O)Cn2c(SCc3ccc(C)cc3)nc3cccnc32)c(OC)c1  82%
28. N#Cc1cccc(NC(=O)C2CCN(c3nc(-c4ccc(Cl)cc4)no3)CC2)c1  82%
29. CCc1ccc(-n2c(N3CCN(c4ccc(F)cc4)CC3)nc3ccccc3c2=O)cc1  83%
30. CCc1ccccc1NC(=O)Cn1c(=O)c2cccn2c2ccc(F)cc21  83%
31. COc1ccc(-c2nc3cc(NC(=O)COc4ccc(C)c(C)c4)ccc3o2)cc1  84%
32. CCC1/C(=N\O)CC(c2ccco2)NC1c1ccco1 (stereo not drawn)  84%
33. Cc1ccc(NC(=O)[C@H](Cc2ccccc2)N2Cc3ccccc3C2=O)cc1F  84%
34. COc1ccccc1NC(=O)c1c(NCc2sccc2C)sc2c1CCCCC2  85%
35. COc1ccc(CNC(=O)CCCCCn2c(=O)[nH]c3ccccc3c2=O)cc1  86%
36. COC(=O)c1cc(NC(=O)[C@H](CCS(C)(=O)=O)N2Cc3ccccc3C2=O)cc(C(=O)OC)c1  86%
37. O=C(CSc1nc2c([nH]c3ccccc32)c(=O)n1-c1ccc(Cl)cc1)NC1CCCCC1  87%
38. Cc1cccc(CNC(=O)CCn2ccc3cc(S(=O)(=O)N4CCCC4)ccc32)c1  87%
39. Cc1sc2c(c1C)c(=O)n(CCc1ccccc1)c(=O)n2Cc1ccc(C(C)(C)C)cc1  87%
40. Cc1cc(-c2ccc(C)c(S(=O)(=O)N(C(C)C)C3CCCCC3)c2)on1  88%
41. O=C(CN(CC1CCCO1)S(=O)(=O)c1ccc(S(=O)(=O)N2CCOCC2)cc1)Nc1ccccc1 (stereo not drawn)  89%
42. O=C(Nc1ccc(F)cc1)[C@H](Cc1ccccc1)N1Cc2ccccc2C1=O  89%
43. Cc1cc(C)cc(NC(=O)C(C)N2Cc3ccccc3C2=O)c1 (stereo not drawn)  91%
44. CCc1ccc(CNC(=O)CCCn2ccc3cc(S(=O)(=O)N4CCCC4)ccc32)cc1  91%
45. CC(C)Cn1c(=O)c2ccccc2n2c(CCC(=O)N3CCN(c4ccccc4F)CC3)nnc12  92%
46. Cn1c2c(c(=O)n(C)c1=O)C(c1ccccc1[N+](=O)[O-])CC(=O)N2 (stereo not drawn)  93%
47. COc1ccc(Cc2nc3ccc(C(=O)NCc4cc(Br)ccc4OC)cc3o2)cc1  93%
48. O=C1C2C3C=CC(C3)C2C(=O)N1CCCCN1C(=O)C2C3C=CC(C3)C2C1=O (stereo not drawn)  93%
49. CCCn1ccc2c(OCC(=O)Nc3ccccc3C(=O)OCC)cccc2c1=O  94%
50. O=C(CCn1ccc2cc(S(=O)(=O)N3CCCC3)ccc21)NCc1ccccc1F  94%
51. COC(=O)CSc1nc2cc3c(cc2cc1C#N)OCO3  97%
52. Cc1nn(C)c2c1c(-c1ccccc1)cc(=O)n2C(C)C(=O)NCCc1ccc(Cl)cc1 (stereo not drawn)  99%
53. CCn1c(=O)n(CC)c2cc(N3CCCCC3)c(NC(=O)Nc3ccccc3C(F)(F)F)cc21  101%
54. O=C(COC(=O)c1ccccn1)Nc1ccccc1  101%
55. COc1ccc(NC(=O)C(C)N2Cc3ccccc3C2=O)cc1OC (stereo not drawn)  101%
56. COc1ccc(CNC(=O)CCCn2ccc3cc(S(=O)(=O)N4CCCC4)ccc32)cc1  101%
57. CC1CCC2(CC1)Nc1ccccc1S2 (stereo not drawn)  105%
58. COc1ccc(-c2noc(-c3ccc(NC4CCCC4)c([N+](=O)[O-])c3)n2)cc1  108%
59. O=C(Nc1nnc(S(=O)(=O)N2CCCC2)s1)c1ccc(F)cc1  111%
60. Cc1ccc(C)c(CN2C(=O)c3ccccc3S(=O)(=O)c3ccc(C(=O)NCCc4ccc(Cl)cc4)cc32)c1  111%
61. CCOC(=O)c1ccc2c(c1)N(CC(=O)Nc1ccc(C)cc1C)C(=O)c1ccccc1S2  112%
62. CCOC(=O)c1ccccc1NC(=O)Cn1ccn2nc(-c3ccc(OCC)cc3)cc2c1=O  115%
63. O=C(Cn1ccc2cc(S(=O)(=O)N3CCCCC3)ccc21)NCc1cccc(Cl)c1  117%
64. Cc1noc(Cn2c(=O)c3cc4c(cc3n(CC(=O)Nc3cccc(Cl)c3)c2=O)OCO4)n1  122%
65. CCOc1ccc(NC(=O)C(CC(C)C)N2Cc3ccccc3C2=O)cc1 (stereo not drawn)  130%
66. Cc1ccc(C)c(NC(=O)C(CC(C)C)N2Cc3ccccc3C2=O)c1 (stereo not drawn)  134%
67. Cc1ccc(NC(=O)c2c(NC(=O)c3ccccc3Cl)sc3c2CCC3)cc1  160%
68. COc1ccc(NC(=O)c2c(NC(=O)c3ccc(Br)cc3)sc3c2CCCC3)cc1  169%
69. CCOC(=O)c1cc2c(=O)n3ccccc3nc2n(CCOC)c1=NC(=O)c1c(-c2ccccc2Cl)noc1C  180%

For COc1ccc(-c2nc3cc(C(C)C)ccc3o2)cc1NC(=O)c1ccc(C)c(Cl)c1, the survival was 21% (active).
COc1ccc(-c2nc3cc(C(C)C)ccc3o2)cc1NC(=O)COc1ccc(C)cc1C was tested, and the survival was 37% (active).
In the case of Cc1cc2nc(-c3ccc(OCc4ccccc4Cl)cc3)cc(C(F)(F)F)n2n1, the survival is reported as 25% (active).
For Cc1cc2nc(-c3ccc(OCc4ccccc4C)cc3)cc(C(F)(F)F)n2n1, the survival was 13% (active).
With Cc1cc2nc(-c3ccc(OCc4ccccc4F)cc3)cc(C(F)(F)F)n2n1 the survival was 45% (active).
In the case of Cc1ccc(NC(=O)c2c(NC(=O)C(F)(F)F)sc3c2CCCCC3)cc1, the survival is reported as -5% (active).
COc1ccc(NC(=O)c2c(NC(=O)C(F)(F)F)sc3c2CCCCC3)cc1 was tested, and the survival was 2% (active).
Cc1ccccc1NC(=O)c1c(NC(=O)C(F)(F)F)sc2c1CCCCC2 was tested, and the survival was -3% (active).
With O=C(Nc1nnc(S(=O)(=O)N2CCCCCC2)s1)c1ccccc1 the survival was 38% (active).
In the case of O=C(Nc1nnc(S(=O)(=O)N2CCCCC2)s1)c1ccc(Cl)cc1, the survival is reported as 37% (active).
For CC(C(=O)Nc1ccc(OC(F)(F)F)cc1)N1Cc2ccccc2C1=O (stereo not drawn), the survival was 20% (active).
With CS(=O)(=O)CCC(C(=O)Nc1cccc(C(F)(F)F)c1)N1Cc2ccccc2C1=O (stereo not drawn) the survival was 17% (active).
For Cc1ccc(NC(=O)C(CC(C)C)N2Cc3ccccc3C2=O)cc1F (stereo not drawn), the survival was -5% (active).
With O=C(Nc1ccc(F)cc1F)C(Cc1ccccc1)N1Cc2ccccc2C1=O (stereo not drawn) the survival was -4% (active).
With CC(C(=O)Nc1ccc(F)c(Cl)c1)N1Cc2ccccc2C1=O (stereo not drawn) the survival was 8% (active).
With CN(C)c1ccc(CNC(=O)CCCn2ccc3cc(S(=O)(=O)N4CCCC4)ccc32)cc1 the survival was 8% (active).
For O=C(CCn1ccc2cc(S(=O)(=O)N3CCCC3)ccc21)NCc1cccc(Cl)c1, the survival was 17% (active).
With Cc1cccc(CNC(=O)Cn2ccc3cc(S(=O)(=O)N4CCCCCC4)ccc32)c1 the survival was -5% (active).
For CC1CCN(S(=O)(=O)c2ccc3c(ccn3CCC(=O)NCc3ccccc3F)c2)CC1, the survival was -5% (active).
